Compounds with a hit are over-represented: about 11% of the library has one in this group of screens.
VACV mCherry inh: qHTS for Stage-Specific Inhibitors of Vaccinia Orthopoxvirus: mCherry Reporter Primary qHTS; Vaccinia virus mCherry reporter infection, fluorescence; Potency, µM (series often up to 36.5 µM), without a hit: at the highest dose activity change, negative = inhibition, actives largely listed as inhibitors; 310,000 tested, 0.63% active; calls by dose curve; tested in A549 cells; note: % is set by controls: 0 for no effect and ±100 for the full control effect; nearly all actives have a fitted effect of over 35% in size
HCV inhibitor: qHTS Assay for Inhibitors of Hepatitis C Virus (HCV); AID 651820, 2012; Potency, µM (series often up to 41.8 µM), without a hit: at the top dose activity change, negative = inhibition, hits mostly inhibitors; Huh7.5.1 HCVcc-Cre infection, luciferase reporter, 44 h; 340,000 tested, 3.4% active; note: % is set by controls: 0 for no effect and ±100 for the full control effect
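HCVcc-Cre virus at an moi near 0.5 was added right after compound to cells cultured 4 h from seeding (1,000 cells/well). Luciferase activity was determined 44 h later, 15 min after substrate addition at RT.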
NS1 function inh: qHTS Assay for Inhibitors of Influenza NS1 Protein Function; Potency, µM (top dose mostly 46.1 µM), without a hit: top-dose activity, positive = more growth; 270,000 tested, 0.4% active; AID 2326, 2010; calls by dose curve; note: actives are rising curves; nearly all actives have a fitted effect of over 50% in size
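Recovery from NS1-induced slow growth read by OD600 in budding yeast switched to galactose assay medium (pH 6.0, -URA) at 1:100 dilution. Compound 23 nl per well; the matching strain lacking NS1 serves as control.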
Vaccinia Venus: qHTS for Stage-Specific Inhibitors of Vaccinia Orthopoxvirus: Venus Reporter Primary qHTS | Vaccinia virus Venus reporter expression, fluorescence | Potency, µM (titrated, usually from 36.5 µM), for inactives: at the highest dose activity change, negative = inhibition, usual class: inhibitors | 330,000 tested, 0.46% active; calls by dose curve; tested in A549 cells; note: % is set by controls: 0 for no effect and ±100 for the full control effect; nearly all actives have a fitted effect of over 30% in size
Pf growth 96h: Primary qHTS for delayed death inhibitors of the malarial parasite plastid, 96 hour incubation. P. falciparum luciferase reporter growth, 96 h. Potency, µM (doses to about 28.7 µM), for the others: at the highest dose activity change, negative = inhibition, usual class: inhibitors. 320,000 tested, 6.9% active. AID 504834, 2011; note: % is set by controls: 0 for no effect and ±100 for the full control effect
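Erythrocytes infected with luciferase-expressing P. falciparum were dispensed at 2% hematocrit and 0.05% parasitemia (final), then incubated with compounds 96 hours at 37 C in 5% CO2. Luminescence after detection reagent addition reported growth.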
Pf growth 48h: Primary qHTS for delayed death inhibitors of the malarial parasite plastid, 48 hour incubation | 310,000 tested, 5.9% active | P. falciparum luciferase growth in erythrocytes, 48 h | Potency, µM (doses to about 28.7 µM), for inactives: top-dose activity change, negative = inhibition, actives largely listed as inhibitors | AID 504832, 2011; note: % is set by controls: 0 for no effect and ±100 for the full control effect
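Luciferase-expressing P. falciparum in infected erythrocytes (2% hematocrit, 0.1% parasitemia final) in RPMI 1640/0.5% Albumax were exposed to compound for 48 hours at 37 C, 5% CO2; growth read as luminescence.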
Active calls of the source: *; i = inactive; ? = inconclusive; nt = not tested or not shown; [ ] = remark or other dose. Unless noted, calls come from the whole dose curve; as a rule, active = well fitted inhibition curve with a large enough effect; inconclusive = small, poorly fitted or top-dose-only effect, or another doubt; inactive = no such curve, though single readings can be large or run the other way. Potency is the fitted concentration of half-maximal effect.

SMILES | VACV mCherry inh | HCV inhibitor | NS1 function inh | Vaccinia Venus | Pf growth 96h | Pf growth 48h
CCOC(=O)[C@@H]1[C@H]2COc3cc(OC)ccc3[C@H]2N2C(=O)N(c3cccc(Cl)c3)C(=O)[C@@]12C | i | ? | 4% | -10% | ? | 10µM*
COc1ccccc1CCNC(=O)C(=O)Nc1cc2c3c(c1)C(C)C(=O)N3CCC2 (configuration not stated) | -12% | -28% | nt | -23% | ? | 13µM*
CC1CCCCN1S(=O)(=O)c1ccc(C(=O)Nc2sc3c(c2C(N)=O)CC(C)(C)NC3(C)C)cc1 (configuration not stated) | -17% | nt | nt | -17% | nt | nt
COc1cc(OC)cc(C(=O)Nc2ccc3c(c2)COC3=O)c1 | -23% | -46% | -4% | -3% | nt | 15%
COC(=O)C1=C(N)Oc2cc(C)n(Cc3ccco3)c(=O)c2C1c1cccc(Cl)c1 (configuration not stated) | nt | 8.9µM* | -78% | ? | nt | -36%
COc1ccc(C(=O)c2no[n+]([O-])c2C(=O)c2ccc(OC)cc2)cc1 | -6% | ? | -240% | 0% | -20% | ?
CCc1ccc(C(=O)CN2C(=O)NC3(CCCCCC3)C2=O)cc1 | -29% | 11µM* | nt | -7% | 20% | 36%
CCOc1ccccc1Nc1nc2ccc(C)cc2n2cnnc12 | nt | -25% | 2% | nt | 59% | 1%
CCOc1cc(N2CCOCC2)c(OCC)cc1NC(=O)c1cc(C)cc(C)c1 | -4% | 3.5µM* | nt | -5% | ? | 13µM*
Cc1nc(Sc2ccc(Br)cc2)c(C#N)c(C)c1[N+](=O)[O-] | -14% | ? | -3% | -29% | 9.3µM* | ?
CN1CCN(c2ncnc3c2[nH]c2ccc(F)cc23)CC1 | -9% | 10µM* | 1% | -14% | ? | 2.9µM*
CCOC(=O)C1CCCN(C(=O)CCC(=O)Nc2ccc3nc(N4CCOCC4)cc(C)c3c2)C1 (configuration not stated) | -17% | 4% | -46% | -15% | -14% | 10%
CC12CCC(C(NC(=S)NN)C1=O)C2(C)C (configuration not stated) | i | 18% | nt | 9% | nt | nt
CC(Sc1ccc(Cl)cc1)C(=O)NNC(=O)c1ccccc1O (configuration not stated) | nt | ? | -58% | nt | ? | ?
COc1ccc(C2CC(c3cccs3)=NN2C(=O)CSC2=NN3CCCC(=O)N=C3S2)cc1 (configuration not stated) | -6% | -11% | 19% | 2% | 2.6µM* | 10µM*
N#Cc1nc(COc2ccccc2)oc1N1CCCC1 | -11% | -4% | -108% | -3% | 15% | -27%
CCC(=O)Nc1nc(C)c(-c2csc(Nc3ccccn3)n2)s1 | ? | 11µM* | nt | -23% | 6% | 13%
O=C(c1cn(Cc2ccccc2)nc1-c1cccnc1)N1CCc2ccccc2C1 | nt | -6% | nt | nt | 13µM* | ?
CC1(C)CC2CC(C)(CN2S(=O)(=O)c2ccc(C(=O)Nc3ccc(Cl)c(S(=O)(=O)N4CCOCC4)c3)cc2)C1 (configuration not stated) | -11% | ? | ? | -12% | ? | 9.3µM*
Brc1ccc2[nH]c3c(c2c1)CCC3 | -10% | ? | -1% | 8% | 6% | 5%
Cc1ccc(COC(=O)c2cc(S(=O)(=O)N3CCCCC3)ccc2N2CCOCC2)cc1 | -10% | ? | nt | -6% | ? | 9.3µM*
COc1cccc(-c2nc(-c3ccc(-c4ccccc4)nc3OC)no2)c1 | -7% | nt | nt | 5% | nt | nt
CCOC(=O)C1=C(O)c2ccccc2C(=O)/C1=C\c1ccc(C)cc1 | 448% | 1% | -38% | i | 4.1µM* | 2.9µM*
COc1ccc2nc(NC(=O)CSc3cn[nH]n3)sc2c1 | -21% | 13µM* | 5% | -7% | 43% | 99%
CCOC(=O)c1ccc(N2C(=O)c3n[nH]c(-c4cccs4)c3C2c2cccc(OC)c2)cc1 (configuration not stated) | -10% | nt | nt | -14% | nt | nt
SMILES | VACV mCherry inh | HCV inhibitor | NS1 function inh | Vaccinia Venus | Pf growth 96h | Pf growth 48h
CCOc1ccc(Nc2oc(-c3ccc(Cl)cc3)nc2C#N)cc1 | ? | ? | -3% | ? | 16% | 32%
Cc1ccc(C(=O)Nc2cccc(C(F)(F)F)c2)cc1Nc1cncnc1 | -13% | ? | ? | -28% | 12µM* | 1%
CCOC(=O)c1nnn(-c2nonc2N)c1CN1CCCCCC1 | nt | -6% | 4% | nt | nt | 26%
Cc1ccc(-n2nc3c(N4CCC(C(=O)NCc5ccccc5Cl)CC4)nnc(C)c3c2C)cc1 | ? | nt | nt | 10µM* | nt | nt
N=C(N)SCc1ccc(Cl)cc1Cl | -10% | 11µM* | 8% | -20% | 10µM* | ?
COc1ccc(Nc2nc(N)nc(CSc3nccc(C)n3)n2)cc1 | nt | -8% | -1% | nt | 5.2µM* | 16%
CCCCSc1nnc([C@H](C)NC(=O)OC(C)(C)C)o1 | nt | 14% | 0% | nt | 23% | 14%
O=C(CCCn1ncn2c(cc3occc32)c1=O)N1CCc2ccccc2C1 | nt | 2% | 12% | -21% | ? | ?
O=C(Cn1ncc2ccccc21)N1CCC2(CC1)OCCO2 | -14% | 10% | -4% | -15% | 98% | 46%
COc1ccc(-c2nc(N)n(C(C)=O)n2)cc1 | nt | -4% | 0% | -12% | nt | 41%
CC(=O)Nc1nc2c(F)cccc2s1 | i | -3% | nt | -15% | nt | nt
COc1ccc(CNCCC(c2ccc(OC(C)C)cc2)c2ccccc2OC)cc1 (configuration not stated) | nt | ? | 0% | nt | ? | ?
c1ccc2c(c1)OCC(c1csc3ncnc(N4CCCCC4)c13)O2 (configuration not stated) | -9% | 5% | -4% | 3% | ? | ?
CCSc1cc(N2CCCC2)nc(-c2ccc(C)cc2)n1 | -15% | ? | 7% | -7% | ? | ?
O=C(NC(=S)Nc1ccc(NC(=O)c2cccs2)cc1)c1cc2ccccc2o1 | ? | -3% | 11% | ? | 68% | 3.3µM*
Cc1ccc(-n2ccnc(NCCc3ccccc3)c2=O)cc1C | 3% | nt | nt | 2% | nt | nt
Cc1oc(-c2ccc(Cl)cc2)nc1CN1CCC(C(=O)NCCCN2CCN(c3cccc(Cl)c3)CC2)CC1 | ? | nt | nt | 14µM* | nt | nt
O=C(NC(Cc1ccccc1)C(=O)O)/C(=C\c1ccco1)NC(=O)c1ccc(Br)cc1 (configuration not stated) | -6% | 14% | 17% | 0% | 46% | 18%
Cc1ccc(Nc2cc(C)nc3ncnn23)cc1 | ? | 6% | -2% | -27% | ? | 3.7µM*
Cc1cc(C(=O)N/N=C/C(Cl)=C/c2ccccc2)c(C)o1 | -19% | -27% | -4% | -24% | 10µM* | 9.3µM*

Bioassay records as filed in PubChem BioAssay.
